Experimental data from PubChem BioAssay (NCI).
Where “and” joins values, the source holds several entries; their conditions need not be identical. Equal values may be shown once. Compounds without any hit were thinned out: in the full panel of roughly 79,000, 15% have a hit. Calls of active or inactive are those of the source. No stated cut-off is given here; in the data, active means growth inhibition above about 70%; inactive means the rest.

What was measured:
[1] = NCI Yeast Anticancer Drug Screen. Data for the rad50 strain (AID 155);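 further: 0% = growth of vehicle-only cultures of the same strain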; conditions: S. cerevisiae rad50 strain growth inhibition, stronger effect = higher value; at 50.0 µM unless noted
How it was run: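 Growth of the mutant yeast was measured after compound exposure and referenced to vehicle-treated cultures.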

[2] = NCI Yeast Anticancer Drug Screen. Data for the mec2-1 strain (AID 157); conditions: S. cerevisiae mec2-1 strain, stronger effect = higher value; at 50.0 µM unless noted
How it was run: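 Using mec2-1 yeast: add compound, measure growth, express inhibition versus vehicle-treated cultures.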

[3] = NCI Yeast Anticancer Drug Screen. Data for the sgs1 mgt1 strain (AID 161);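 further: 0% = growth of cultures given vehicle only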; conditions: S. cerevisiae sgs1 mgt1 strain, stronger effect = higher value; at 50.0 µM unless noted
How it was run: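 Compounds are added to genetically altered yeast, and growth is compared with cultures given vehicle alone to give percent inhibition.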

[4] = NCI Yeast Anticancer Drug Screen. Data for the cln2 rad14 strain (AID 165);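 further: 0% = growth equal to vehicle treated cultures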; conditions: S. cerevisiae cln2 rad14 strain, stronger effect = higher value; at 50.0 µM unless noted
How it was run: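 Yeast strain cln2 rad14, bearing defects in cell cycle control and DNA repair, serves as the test system; values reflect growth inhibition compared with vehicle.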

[5] = NCI Yeast Anticancer Drug Screen. Data for the bub3 strain (AID 167); conditions: S. cerevisiae bub3 mutant strain, stronger effect = higher value; at 50.0 µM unless noted
How it was run: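 Whole-cell yeast assay. The mutant strain was incubated with compounds, and growth inhibition was determined by comparison with vehicle-treated cells.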

[6] = NCI Yeast Anticancer Drug Screen. Data for the mlh1 rad18 strain (AID 175); conditions: S. cerevisiae mlh1 rad18 strain growth inhibition, stronger effect = higher value; at 50.0 µM unless noted
How it was run: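 Steps: expose repair-defective yeast to compound; measure growth; express inhibition against vehicle-treated controls.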

Measured: growth inhibition

Fc1ccccc1-c1nn2c(C34CC5CC(CC(C5)C3)C4)nnc2s1
inactive: [1] 6.45% | [2] -33.1% | [3] -29.6% | [4] -14.5% | [5] -11.8% | [6] -52%

Cc1cc(C)nc(NS(=O)(=O)c2ccc(NC(=O)c3ccc(Cl)c4c(Nc5ccc(S(=O)(=O)N=C(N)N)cc5)c5ccccc5nc34)cc2)n1
inactive: [1] 28% | [2] 27% | [3] 20.1% | [4] 29.7% | [5] 23.2% | [6] 31.4%

N#CC(C(=S)Nc1ccccc1)=C1Nc2ccccc2N1
inactive: [1] 7.2% | [2] -36.2% | [3] -18.1% | [4] -2.65% | [5] -20.1% | [6] -22.8%

COc1ccc2cc1Oc1ccc(cc1)C[C@H]1c3cc(c(OC)cc3CCN1C)Oc1c(OC)c(OC)cc3c1[C@H](C2)N(C)CC3
inactive: [1] 27.1% and 23.9% | [2] 12.3% and -23.1% | [3] -15.9% and 5.7% | [4] -26.3% and 4.5% | [5] -6.4% and 19.7% | [6] -31.4% and -38.9%

NC(=O)CSCC(N)=O
inactive: [1] 0.75% | [2] -13.9% | [3] 3.45% | [4] 6.05% | [5] -2.75% | [6] 22%

[N-]=[N+]=Nc1ccc2nc(N)nc(N)c2c1
inactive: [1] -4.25% | [2] 5.7% | [3] 2.85% | [4] -33.9% | [5] -7.45% | [6] -5.2%

Cc1ccc(-c2c(C#N)c(O)n(NS(=O)(=O)c3ccccc3)c(=O)c2C#N)cc1
inactive: [1] 4.45% | [2] 6.4% | [3] -30.4% | [4] 0.8% | [5] -14.3% | [6] -11.7%

CCOC(=O)C(Cc1ccccc1)NC(=O)c1ccc(N=NN(C)C)cc1 (stereo not given)
inactive: [1] -19.8% | [2] -31.7% | [3] -37.2% | [4] -8.15% | [5] 6.65% | [6] -29.6%

CC(=O)NS(=O)(=O)c1ccc(NC(=O)/C=C/C(=O)O)cc1
inactive: [1] 1.1% and -16.6% | [2] -15.7% and -18.1% | [3] -0.45% | [4] -3.05% | [5] -11.7% | [6] 19.9% and -18%

COC(=O)CCCCC(=O)OC
inactive: [1] 35.9% | [2] -0.3% | [3] 15.1% | [4] -1.9% | [5] -9% | [6] 13.4%

O=C(O)c1cccc(C(=O)O)c1Sc1ccccc1
inactive: [1] 1.9% | [2] 1.9% | [3] 5.75% | [4] 11.3% | [5] -0.1% | [6] 12.1%

ClC1c2cccc3cccc(c23)C1Cl (stereo not given)
inactive: [1] 6.95% | [2] 8.75% | [3] -0.6% | [4] 4.45% | [5] 7.5% | [6] 10.7%

Cc1cc(C)c([N+](=O)[O-])cc1N
inactive: [1] 20.9% | [2] 15.1% | [3] 26.6% | [4] 13.5% | [5] 22.8% | [6] 19.6%

COc1ccc2c3c([nH]c2c1N)C(C)NCC3 (stereo not given)
inactive: [1] -11.4% | [2] -18.9% | [3] 4.2% | [4] 13.3% | [5] -18.3% | [6] 0.4%

CC1CC(C)(O)C2C3(C)CCCC2(COC3=O)C12CCC1(CCOC1=O)O2 (stereo not given)
inactive: [1] 0.9% | [2] -23.5% | [3] 25.3% | [4] 3.8% | [5] -0.6% | [6] 2.9%

CC1=C(C(=O)Nc2ccccc2)C(c2ccc(N(C)C)cc2)C(C(=O)Nc2ccccc2)=C(C)N1
inactive: [1] -13.7% | [2] 7.4% | [3] -6.3% | [4] 24.4% | [5] -6.8% | [6] 15.8%

CC1(O)CC(=O)c2c(cc3ccc(-c4c5c(c(O)c6c(O)cccc46)C(=O)CC(C)(O)C5)c(O)c3c2O)C1 (stereo not given)
inactive: [1] 54.1% | [2] 48.1% | [3] 35.5% | [4] 23.8% | [5] 19.7% | [6] 9.95%

CS(=O)(=O)OCCN(CCOS(C)(=O)=O)c1ccc([N+](=O)[O-])cc1[N+](=O)[O-]
inactive: [1] 22.6% | [2] -5.8% | [3] -0.2% | [4] 24.8% | [5] -3.95% | [6] 13.6%

COC1(OC)C(C#N)=C(c2ccccc2)C1(OC)OC
inactive: [1] -8% | [2] -6.25% | [3] -6.5% | [4] -19.9% | [5] -14% | [6] -6.8%

O=C1c2ccccc2NC(O)c2cccn21 (stereo not given)
inactive: [1] 0.3% | [2] 0.2% | [3] -3.75% | [4] -25.9% | [5] 11.4% | [6] -5.45%

CC1CCCN1CCOC(=O)C(c1ccccc1)C1CCCC1 (stereo not given)
inactive: [1] -4.65% | [2] 35.5% | [3] 32.1% | [4] -4.7% | [5] 3.3% | [6] 11.2%

Cc1cccc(C)c1NC(=O)CCc1nnc2s/c(=C\c3ccc(N(C)C)cc3)c(=O)n12
inactive: [1] 29.8% | [2] 30.1% | [3] 25.6% | [4] 0.15% | [5] 4.85% | [6] 10.3%

NNC(=O)c1c(O)ccc2ccccc12
inactive: [1] 19.2% | [2] -28.1% | [3] 23.4% | [4] 20.2% | [5] -4.2% | [6] 12.6%

CCOC(=O)c1[nH]cc(C(=O)O)c1C
inactive: [1] 15.3% | [2] 0.15% | [3] 6.05% | [4] -44.7% | [5] 1.25% | [6] 17.2%

Cc1ccc(NC(=O)N(C)C)c(C)c1
inactive: [1] -36.7% | [2] -37% | [3] -4.9% | [4] 12% | [5] 16.4% | [6] -9.75%

CCOC(=O)C(NC(C)=O)(Nc1ccc(S(N)(=O)=O)cc1)C(F)(F)F (stereo not given)
inactive: [1] -16.2% | [2] 1.55% | [3] 3.95% | [4] 27.6% | [5] 7.7% | [6] -28.9%

Cc1nnc(N/N=C(/C(=O)C(C#N)c2ccc(Cl)cc2)C(C#N)c2ccc(Cl)cc2)n1N (stereo not given)
inactive: [1] -9.3% | [2] 19.6% | [3] 3.85% | [4] 16.6% | [5] 12% | [6] 7.4%

Cc1nn2c(nnn2CCO)c1-c1ccccc1
inactive: [1] 10.7% | [2] -5.65% | [3] -15% | [4] -10.6% | [5] -25.4% | [6] 15.8%

C=CCOC(=O)CC(=C)C(=O)O
inactive: [1] 18.9% | [2] 31% | [3] 15.8% | [4] -24.8% | [5] 6.2% | [6] 7.55%

CC1(C)C2(Cl)C(Cl)=C(Cl)C13C(Cl)(c1ccc([N+](=O)[O-])cc1C1(Cl)C(Cl)(Cl)C4(Cl)C(Cl)=C(Cl)C13C4(C)C)C2(Cl)Cl (stereo not given)
inactive: [1] 0.55% | [2] -10.1% | [3] -27.9% | [4] -7.6% | [5] -2.5% | [6] 13%

[N-]=[N+]=Nc1c(C=O)c(=O)n2c3c(cccc13)CCC2
inactive: [1] 17.2% | [2] 32% | [3] 29.2% | [4] 31.2% | [5] 27.7% | [6] 61%

COc1ccc(-c2cc(-c3ccco3)c(C#N)c(=O)[nH]2)cc1
inactive: [1] 3.95% | [2] 6.2% | [3] 14.2% | [4] 14.2% | [5] 8.65% | [6] 27.3%

NC(N)=N/N=C(\c1ccc(C(F)(F)F)cc1)c1ccc(Cl)c(Cl)c1
active: [1] 99.5% | [2] 99.5% | [3] 99.7% | [4] 99.2% | [5] 99.3% | [6] 99.7%

Cc1cccc(C2=N/C(=C\c3ccc(N(C)C)cc3)C(=O)O2)c1
inactive: [1] 20.2% | [2] 6% | [3] 7.7% | [4] 18.2% | [5] 3.05% | [6] -6.1%

O=C(OCCCl)c1ccc(Cl)c(Cl)c1
inactive: [1] 5.75% | [2] -20.1% | [3] 7.05% | [4] 9% | [5] 3.75% | [6] -19.9%

Cc1cc(Cl)ccc1NC(=O)C(=O)Cc1ccc([N+](=O)[O-])c([N+](=O)[O-])c1CC(=O)C(=O)Nc1ccc(Cl)cc1C
inactive: [1] -10.6% | [2] -30.4% | [3] -13.6% | [4] -7.8% | [5] 18.6% | [6] 7%

CCOCC(Br)C(OCC)OCC (stereo not given)
inactive: [1] 19.2% | [2] -6.65% | [3] 8.15% | [4] 20.9% | [5] 0.45% | [6] 26.1%

CCCCCCCC/C=C\CCCCCCCC(=O)NC(C)(C)C(=O)O
inactive: [1] -16.2% | [2] -15.7% | [3] -9.5% | [4] 62.6% | [5] 32.2% | [6] -36.4%

CN(C)CCC(=O)C(=Cc1ccc(Cl)c(Cl)c1)C(=O)CCN(C)C
active: [1] 93.2% | [2] 97.7% | [3] 95% | [4] 79.8% | [5] 97.8% | [6] 98%

CC1=NN2C(c3ccc([N+](=O)[O-])cc3)=CSC2=NC(C)(C)C1
inactive: [1] 20.6% | [2] -5.6% | [3] 5.7% | [4] -5% | [5] -4.95% | [6] -11.6%
